Source: PubChem BioAssay
Unmarked numbers belong to inactive results. The source made the active and inactive calls.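 How the source made its calls, unless noted: active means inhibition of the reporter signal at or above 50%; inactive means inhibition below 50%.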

experiment: inhibitors of Sendai virus-induced IRF3 signaling, primary screen, TLR/RLR signaling modifier project, cell-based, Sendai virus stimulus, luciferase, 10K MLSCN set (AID 602276;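 active means inhibition at or above 50% at 10 µM; inactive means inhibition below 50%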;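 further: firefly luciferase from ISG56 promoter only with Renilla not read in this screen; 0% = Sendai virus plus DMSO and 100% = medium plus DMSO without virus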); conditions: HEK293 RL24 IRF3 luciferase reporter, at 10 µM, hits give high values

**Q.** For `CC(C)Cn1c(=O)c(C(=O)Nc2ccccc2S(N)(=O)=O)c(O)c2ccccc21`, which inhibition is on record?
**A.** Its inhibition is -1.36%.

**Q.** Which inhibition does the source give for `O=C(CCN1CCc2ccccc2C1)Nc1ccc2c(c1)OCO2` here?
**A.** The inhibition was 6.95%.

**Q.** For `CCN1C(=O)c2ccccc2S(=O)(=O)c2ccc(C(=O)NCc3cccnc3)cc21`, which inhibition is on record?
**A.** Its inhibition is -13.6%.

**Q.** Which inhibition does the source give for `O=C(O)CCc1ccc(-c2cccs2)o1` here?
**A.** The inhibition was 16.2%.

**Q.** Which inhibition does the source give for `CCCCOCCCNC(=O)c1cccs1` here?
**A.** The inhibition was 5.11%.

**Q.** With `O=C1CC(C2CCCO2)C(=O)N1Cc1ccccc1` (stereo not given) as the compound, how does the inhibition read?
**A.** Its inhibition is -6.03%.

**Q.** With `Cc1onc(-c2ccccc2)c1C(=O)Nc1ccc(S(=O)(=O)N2CCCCC2)cc1` as the compound, how does the inhibition read?
**A.** Its inhibition is 15.1%.

**Q.** Which inhibition does the source give for `O=C(CSc1nnc(-c2ccccc2)o1)N1CCN(c2ccccc2)CC1` here?
**A.** Its inhibition is 5.38%.

**Q.** Which inhibition does the source give for `CC1=C(C(=O)Nc2ccccc2)C(c2ccccn2)n2nc(CCCO)nc2N1` (stereo not given) here?
**A.** Its inhibition is 9.62%.

**Q.** With `COc1ccc(C(=O)CSc2nnc(C3CCCCC3)n2N)c(OC)c1` as the compound, how does the inhibition read?
**A.** The inhibition was 10.3%.

**Q.** Which inhibition does the source give for `COc1cc(NC(=O)Cc2ccccc2OC)cc(OC)c1` here?
**A.** The inhibition was -19%.

**Q.** With `COC(=O)CCC(=O)Nc1cccc(Br)c1` as the compound, how does the inhibition read?
**A.** The inhibition was 9.55%.

**Q.** Which inhibition does the source give for `N#Cc1c(NC(NC(=O)c2ccco2)C(=O)c2ccccc2)sc2c1CCCC2` (stereo not given) here?
**A.** Its inhibition is 5.59%.

**Q.** Which inhibition does the source give for `O=C(COc1ccc2ccccc2c1)N1CCCC1` here?
**A.** Its inhibition is -31.9%.

**Q.** Which inhibition does the source give for `COc1ccccc1S(=O)(=O)Cc1ccc(C(=O)NCCN2CCCCCC2)o1` here?
**A.** Its inhibition is 11%.

**Q.** With `O=C1C2CC=CCC2C(=O)N1c1ccc(Cc2ccncc2)cc1` (stereo not given) as the compound, how does the inhibition read?
**A.** Its inhibition is -2.68%.

**Q.** For `COCCNC(=O)C(c1ccc(O)cc1)N(Cc1ccco1)C(=O)CCC(=O)Nc1nccs1` (stereo not given), which inhibition is on record?
**A.** Its inhibition is -12.6%.

**Q.** Which inhibition does the source give for `Cc1ccc(C)c(NC(=O)c2ccc3c(c2)N(Cc2ccc(F)cc2)C(=O)CS3=O)c1` (stereo not given) here?
**A.** Its inhibition is 4.49%.

**Q.** With `Cc1ccc(NC(=O)CN(C)S(=O)(=O)c2cccc3nsnc23)cc1Cl` as the compound, how does the inhibition read?
**A.** Its inhibition is -17.3%.

**Q.** For `CS(=O)(=O)N1CCC(C(=O)NCCC2=CCCCC2)CC1`, which inhibition is on record?
**A.** The inhibition was 12.6%.

**Q.** With `O=C(CSc1ncccn1)NCc1ccccc1` as the compound, how does the inhibition read?
**A.** Its inhibition is -29.7%.

**Q.** For `Cc1cccnc1-n1c(CCN2C(=O)c3ccccc3C2=O)nc2ccccc2c1=O`, which inhibition is on record?
**A.** Its inhibition is 2.74%.

**Q.** Which inhibition does the source give for `CCCn1c(O)c(CN2CCCC(C)C2)c(C)c(C#N)c1=O` (stereo not given) here?
**A.** The inhibition was 13.3%.

**Q.** For `COc1ccc(N2C(=O)CCC(C(=O)N3CCCCC3)C2c2ccc(OC)c(OC)c2)cc1` (stereo not given), which inhibition is on record?
**A.** The inhibition was 12.8%.

**Q.** For `COC(=O)CSC1=C(C#N)C(c2ccc(F)cc2)CC(=O)N1` (stereo not given), which inhibition is on record?
**A.** The inhibition was 10.2%.

**Q.** With `Cn1nnc2cc(C(=O)N3CCCCCC3)ccc21` as the compound, how does the inhibition read?
**A.** The inhibition was -1.25%.

**Q.** With `COC(=O)c1cc(-c2ccccc2)sc1NC(=O)c1cc(C)on1` as the compound, how does the inhibition read?
**A.** The inhibition was -14.9%.

**Q.** With `CCC(c1nnnn1C(C)(C)C)N1CCN(C2CCCC2)CC1` (stereo not given) as the compound, how does the inhibition read?
**A.** The inhibition was 16.1%.

**Q.** For `Cn1c(=O)c2ncn(CC(=O)NCCOc3ccc(C(C)(C)C)cc3)c2n(C)c1=O`, which inhibition is on record?
**A.** The inhibition was -12.6%.

**Q.** Which inhibition does the source give for `O=C(COC(=O)c1cc(-c2ccco2)nc2ccccc12)NCc1ccc2c(c1)OCO2` here?
**A.** The inhibition was 2.9%.

**Q.** With `CCN=C1SC(CC(=O)Nc2ccccc2)C(=O)N1CC` (stereo not given) as the compound, how does the inhibition read?
**A.** The inhibition was 8.21%.

**Q.** With `Cn1c(=O)c2c(nc(CN3CCCCC3)n2CCc2ccccc2)n(C)c1=O` as the compound, how does the inhibition read?
**A.** Its inhibition is -6.67%.

**Q.** Which inhibition does the source give for `COc1cc(C(O)c2nc3ccccc3n2C)cc(OC)c1OC` (stereo not given) here?
**A.** Its inhibition is 2.58%.

**Q.** For `c1ccc(CSc2nnc(-c3cccs3)n2Cc2ccco2)cc1`, which inhibition is on record?
**A.** Its inhibition is -8.26%.

**Q.** With `CCCCC(=O)NCCNc1nc2c(c(=O)n(C)c(=O)n2C)n1Cc1ccccc1` as the compound, how does the inhibition read?
**A.** The inhibition was 15.2%.

**Q.** With `CCOc1ccccc1C1C(C(=O)Nc2ccc(OC)cc2)=C(C)Nc2nc(CCCO)nn21` (stereo not given) as the compound, how does the inhibition read?
**A.** Its inhibition is -0.537%.

**Q.** With `CCCN(CCC)CCNC(=O)c1cc2c(=O)n(C)c3ccccc3c2n1C` as the compound, how does the inhibition read?
**A.** Its inhibition is 27.9%.

**Q.** With `Cc1nc2ccc(NC(=O)NCc3ccco3)cc2s1` as the compound, how does the inhibition read?
**A.** Its inhibition is -22.3%.

**Q.** Which inhibition does the source give for `COc1cc(Br)cc(CN2CCN(C/C=C/c3ccccc3)CC2)c1O` here?
**A.** Its inhibition is -0.336%.

**Q.** With `COC(=O)C1=C(C)OC(N)=C(C#N)C1c1c(C)nn(-c2ccccc2)c1Cl` (stereo not given) as the compound, how does the inhibition read?
**A.** Its inhibition is -88.9%.

experiment: inhibitors of poly I:C-induced TLR3 signaling, primary screen, cell-based, poly I:C stimulus, luciferase, 10K MLSCN set (AID 602277); conditions: HEK293-TLR3 RL24 IRF3 luciferase reporter, at 10 µM, hits give high values

**Q.** For `CC(C)Cn1c(=O)c(C(=O)Nc2ccccc2S(N)(=O)=O)c(O)c2ccccc21`, which inhibition is on record?
**A.** Its inhibition is -18.4%.

**Q.** With `O=C(CCN1CCc2ccccc2C1)Nc1ccc2c(c1)OCO2` as the compound, how does the inhibition read?
**A.** The inhibition was 14.1%.

**Q.** With `CCN1C(=O)c2ccccc2S(=O)(=O)c2ccc(C(=O)NCc3cccnc3)cc21` as the compound, how does the inhibition read?
**A.** The inhibition was 1.79%.

**Q.** For `O=C(O)CCc1ccc(-c2cccs2)o1`, which inhibition is on record?
**A.** The inhibition was 27%.

**Q.** Which inhibition does the source give for `CCCCOCCCNC(=O)c1cccs1` here?
**A.** Its inhibition is 25.1%.

**Q.** For `O=C1CC(C2CCCO2)C(=O)N1Cc1ccccc1` (stereo not given), which inhibition is on record?
**A.** The inhibition was 10.9%.

**Q.** With `Cc1onc(-c2ccccc2)c1C(=O)Nc1ccc(S(=O)(=O)N2CCCCC2)cc1` as the compound, how does the inhibition read?
**A.** The inhibition was 32.9%.

**Q.** For `O=C(CSc1nnc(-c2ccccc2)o1)N1CCN(c2ccccc2)CC1`, which inhibition is on record?
**A.** The inhibition was 2.42%.

**Q.** With `CC1=C(C(=O)Nc2ccccc2)C(c2ccccn2)n2nc(CCCO)nc2N1` (stereo not given) as the compound, how does the inhibition read?
**A.** The inhibition was 29.7%.

**Q.** With `COc1ccc(C(=O)CSc2nnc(C3CCCCC3)n2N)c(OC)c1` as the compound, how does the inhibition read?
**A.** The inhibition was 11.5%.

**Q.** For `COc1cc(NC(=O)Cc2ccccc2OC)cc(OC)c1`, which inhibition is on record?
**A.** Its inhibition is -15%.

**Q.** With `COC(=O)CCC(=O)Nc1cccc(Br)c1` as the compound, how does the inhibition read?
**A.** Its inhibition is 17.4%.

**Q.** Which inhibition does the source give for `N#Cc1c(NC(NC(=O)c2ccco2)C(=O)c2ccccc2)sc2c1CCCC2` (stereo not given) here?
**A.** Its inhibition is 22.2%.

**Q.** With `O=C(COc1ccc2ccccc2c1)N1CCCC1` as the compound, how does the inhibition read?
**A.** The inhibition was -85%.

**Q.** For `COc1ccccc1S(=O)(=O)Cc1ccc(C(=O)NCCN2CCCCCC2)o1`, which inhibition is on record?
**A.** Its inhibition is 39.3%.

**Q.** With `O=C1C2CC=CCC2C(=O)N1c1ccc(Cc2ccncc2)cc1` (stereo not given) as the compound, how does the inhibition read?
**A.** The inhibition was -12.7%.

**Q.** Which inhibition does the source give for `COCCNC(=O)C(c1ccc(O)cc1)N(Cc1ccco1)C(=O)CCC(=O)Nc1nccs1` (stereo not given) here?
**A.** The inhibition was 14.7%.

**Q.** For `Cc1ccc(C)c(NC(=O)c2ccc3c(c2)N(Cc2ccc(F)cc2)C(=O)CS3=O)c1` (stereo not given), which inhibition is on record?
**A.** The inhibition was 20.4%.

**Q.** With `Cc1ccc(NC(=O)CN(C)S(=O)(=O)c2cccc3nsnc23)cc1Cl` as the compound, how does the inhibition read?
**A.** The inhibition was 100% (active).

**Q.** For `CS(=O)(=O)N1CCC(C(=O)NCCC2=CCCCC2)CC1`, which inhibition is on record?
**A.** Its inhibition is 8.24%.

**Q.** Which inhibition does the source give for `O=C(CSc1ncccn1)NCc1ccccc1` here?
**A.** Its inhibition is -47.8%.

**Q.** With `Cc1cccnc1-n1c(CCN2C(=O)c3ccccc3C2=O)nc2ccccc2c1=O` as the compound, how does the inhibition read?
**A.** The inhibition was 2.5%.

**Q.** With `CCCn1c(O)c(CN2CCCC(C)C2)c(C)c(C#N)c1=O` (stereo not given) as the compound, how does the inhibition read?
**A.** Its inhibition is 22.1%.

**Q.** Which inhibition does the source give for `COc1ccc(N2C(=O)CCC(C(=O)N3CCCCC3)C2c2ccc(OC)c(OC)c2)cc1` (stereo not given) here?
**A.** The inhibition was 21.7%.

**Q.** With `COC(=O)CSC1=C(C#N)C(c2ccc(F)cc2)CC(=O)N1` (stereo not given) as the compound, how does the inhibition read?
**A.** The inhibition was 19.4%.

**Q.** For `Cn1nnc2cc(C(=O)N3CCCCCC3)ccc21`, which inhibition is on record?
**A.** The inhibition was 12.6%.

**Q.** Which inhibition does the source give for `COC(=O)c1cc(-c2ccccc2)sc1NC(=O)c1cc(C)on1` here?
**A.** The inhibition was -8.07%.

**Q.** Which inhibition does the source give for `CCC(c1nnnn1C(C)(C)C)N1CCN(C2CCCC2)CC1` (stereo not given) here?
**A.** Its inhibition is 9.37%.

**Q.** For `Cn1c(=O)c2ncn(CC(=O)NCCOc3ccc(C(C)(C)C)cc3)c2n(C)c1=O`, which inhibition is on record?
**A.** Its inhibition is -14.5%.

**Q.** With `O=C(COC(=O)c1cc(-c2ccco2)nc2ccccc12)NCc1ccc2c(c1)OCO2` as the compound, how does the inhibition read?
**A.** The inhibition was 11.8%.

**Q.** With `CCN=C1SC(CC(=O)Nc2ccccc2)C(=O)N1CC` (stereo not given) as the compound, how does the inhibition read?
**A.** Its inhibition is 30%.

**Q.** For `Cn1c(=O)c2c(nc(CN3CCCCC3)n2CCc2ccccc2)n(C)c1=O`, which inhibition is on record?
**A.** Its inhibition is -8.47%.

**Q.** With `COc1cc(C(O)c2nc3ccccc3n2C)cc(OC)c1OC` (stereo not given) as the compound, how does the inhibition read?
**A.** The inhibition was 18.3%.

**Q.** For `c1ccc(CSc2nnc(-c3cccs3)n2Cc2ccco2)cc1`, which inhibition is on record?
**A.** The inhibition was -9.64%.

**Q.** With `CCCCC(=O)NCCNc1nc2c(c(=O)n(C)c(=O)n2C)n1Cc1ccccc1` as the compound, how does the inhibition read?
**A.** Its inhibition is 24.6%.

**Q.** For `CCOc1ccccc1C1C(C(=O)Nc2ccc(OC)cc2)=C(C)Nc2nc(CCCO)nn21` (stereo not given), which inhibition is on record?
**A.** The inhibition was 17.2%.

**Q.** With `CCCN(CCC)CCNC(=O)c1cc2c(=O)n(C)c3ccccc3c2n1C` as the compound, how does the inhibition read?
**A.** Its inhibition is 68.2% (active).

**Q.** Which inhibition does the source give for `Cc1nc2ccc(NC(=O)NCc3ccco3)cc2s1` here?
**A.** Its inhibition is -83.4%.

**Q.** For `COc1cc(Br)cc(CN2CCN(C/C=C/c3ccccc3)CC2)c1O`, which inhibition is on record?
**A.** Its inhibition is -8.7%.

**Q.** For `COC(=O)C1=C(C)OC(N)=C(C#N)C1c1c(C)nn(-c2ccccc2)c1Cl` (stereo not given), which inhibition is on record?
**A.** Its inhibition is -11.8%.
